Data on 35 compounds can be found in article PMC4336329 (PLoS ONE, 2015).

About 14,000 (4.5%) of roughly 310,000 compounds showed an effect of 50% or more. Effects have a minus sign here. Many of the other results were omitted from the sample, so strong results are more common in it than they were.
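Further: peak tail current of the secondary pulse compared with the same well before compound.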

For the assay, the target named is human ether-à-go-go-related gene (hERG) potassium channel (human, UniProt Q12809). The assay is described as follows: primary screen, population patch clamp on CHO cells stably expressing hERG; higher = less effect of the substance.
Chain of human ether-à-go-go-related gene (hERG) potassium channel (Q12809 whole entry, looked up): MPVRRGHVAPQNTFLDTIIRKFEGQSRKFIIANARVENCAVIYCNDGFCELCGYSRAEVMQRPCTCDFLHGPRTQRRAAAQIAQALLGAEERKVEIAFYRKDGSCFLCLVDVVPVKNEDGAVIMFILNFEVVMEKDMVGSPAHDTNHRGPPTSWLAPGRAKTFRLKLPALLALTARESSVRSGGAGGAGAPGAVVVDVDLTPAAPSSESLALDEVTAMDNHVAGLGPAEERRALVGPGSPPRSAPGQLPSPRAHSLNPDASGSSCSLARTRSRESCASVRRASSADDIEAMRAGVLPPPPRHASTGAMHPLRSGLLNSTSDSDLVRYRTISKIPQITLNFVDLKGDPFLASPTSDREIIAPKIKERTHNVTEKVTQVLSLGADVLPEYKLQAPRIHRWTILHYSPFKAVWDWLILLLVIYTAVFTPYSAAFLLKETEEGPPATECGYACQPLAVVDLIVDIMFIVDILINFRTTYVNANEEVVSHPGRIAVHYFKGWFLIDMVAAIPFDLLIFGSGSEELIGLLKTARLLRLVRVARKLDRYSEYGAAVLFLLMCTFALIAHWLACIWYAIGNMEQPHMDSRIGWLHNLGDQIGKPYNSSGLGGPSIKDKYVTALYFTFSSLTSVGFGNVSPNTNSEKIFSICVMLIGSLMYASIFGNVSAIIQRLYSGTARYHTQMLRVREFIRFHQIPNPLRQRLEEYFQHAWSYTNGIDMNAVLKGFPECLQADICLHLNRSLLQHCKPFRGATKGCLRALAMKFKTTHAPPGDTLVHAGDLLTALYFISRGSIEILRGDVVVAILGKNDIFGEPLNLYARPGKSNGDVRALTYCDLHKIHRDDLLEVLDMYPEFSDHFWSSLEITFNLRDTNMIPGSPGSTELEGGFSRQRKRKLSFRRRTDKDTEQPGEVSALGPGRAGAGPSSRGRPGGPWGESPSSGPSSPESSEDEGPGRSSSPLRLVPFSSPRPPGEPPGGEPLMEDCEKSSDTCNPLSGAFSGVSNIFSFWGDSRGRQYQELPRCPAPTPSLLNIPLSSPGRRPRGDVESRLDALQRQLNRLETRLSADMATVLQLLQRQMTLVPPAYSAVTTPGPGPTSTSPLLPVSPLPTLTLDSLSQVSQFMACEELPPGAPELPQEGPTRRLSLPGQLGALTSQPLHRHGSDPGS
Take `CC(=O)c1ccc(-n2c(CCC(=O)O)ccc2-c2cccs2)cc1`: the “hERG current change (%, negative = inhibition) at 10uM” value came out at -0.766%.

As to `O=c1[nH]n(-c2ccc([N+](=O)[O-])cc2)c(=O)c2ccccc12`, the “hERG current change (%, negative = inhibition) at 10uM” value was 5.47%.

Consider `CCOC(=O)c1oc2ccccc2c1NC(=O)CN1CCOCC1`, for which the “hERG current change (%, negative = inhibition) at 10uM” value is on record as 6.54%.

Regarding `Nc1c(C(=O)NCCN2CCOCC2)c2nc3ccccc3nc2n1-c1cccc(F)c1`, the “hERG current change (%, negative = inhibition) at 10uM” value is listed as -33.2%.

In the case of `N#Cc1ccsc1NC(=O)CN1CCN(c2ccccc2O)CC1`, the “hERG current change (%, negative = inhibition) at 10uM” value was determined as -4.95%.

Turning to `CC1CCN(S(=O)(=O)N2CCC(C(=O)NCCc3ccccc3)CC2)CC1`, the “hERG current change (%, negative = inhibition) at 10uM” value is listed as 2.8%.

In the case of `Cc1c(N2C(=O)c3ccc(F)cc3C2=O)c(=O)n(-c2ccccc2)n1C`, the “hERG current change (%, negative = inhibition) at 10uM” value was 13.6%.

As for `CN(C)C=O.O=C(COC(=O)c1ccc(S(=O)(=O)N2CCCC2)cc1)Nc1cccnc1Cl`, the “hERG current change (%, negative = inhibition) at 10uM” value is recorded as 7.25%.

For `CC(C)=CCN1CCN(Cc2nc(-c3ccccc3)cs2)CC1CCO` (centres unmarked), the “hERG current change (%, negative = inhibition) at 10uM” value is on record as -60.4%.

As to `Cc1ccc(F)cc1NC(=O)CN1CCN(c2ccccn2)CC1`, the “hERG current change (%, negative = inhibition) at 10uM” value was -35.2%.

Turning to `O=C(O)c1ccc(CSc2nnc(-c3ccco3)o2)cc1`, the “hERG current change (%, negative = inhibition) at 10uM” value is reported as 2.07%.

Turning to `CCOc1ccc2nc(C)cc(Nc3ccc(N4CCOCC4)cc3)c2c1.Cl`, the “hERG current change (%, negative = inhibition) at 10uM” value is given as -73%.

On to `CCOC(=O)c1c(NC(=O)CC2Nc3ccccc3NC2=O)sc(C)c1C` (centres unmarked), for which the “hERG current change (%, negative = inhibition) at 10uM” value is listed as 10.6%.

Turning to `COc1cc(OC)c(C2=NOC(C(=O)NCc3cccnc3)C2)cc1Cl` (centres unmarked), the “hERG current change (%, negative = inhibition) at 10uM” value is given as 13%.

Turning to `CCCCOc1ccc(/C=N/Nc2cc(N3CCOCC3)nc(C)n2)cc1`, the “hERG current change (%, negative = inhibition) at 10uM” value came out at -30.5%.

On to `Cc1c(C)c2ccc(O[C@@H]3O[C@H](CO)[C@@H](O)[C@H](O)[C@H]3O)c(C)c2oc1=O`, for which the “hERG current change (%, negative = inhibition) at 10uM” value was 11.7%.

On to `CC(=O)Nc1ccc(/C(C)=N/NC(=O)c2ccc(CN3CCOCC3)cc2)cc1`, for which the “hERG current change (%, negative = inhibition) at 10uM” value is given as 25.2%.

In the case of `COc1cc2cc(C(=O)NCCc3ccccc3)[nH]c2cc1OC`, the “hERG current change (%, negative = inhibition) at 10uM” value was 19.2%.

Turning to `CCOC(=O)Cn1c(=N)n(CCOc2ccc3ccccc3c2)c2ccccc21.Cl`, the “hERG current change (%, negative = inhibition) at 10uM” value is -75.3%.

As to `O=C(c1ccc2ccccc2c1)N1CCN(S(=O)(=O)/C=C/c2ccccc2)CC1`, the “hERG current change (%, negative = inhibition) at 10uM” value amounted to -31.9%.

As to `CCCCCn1c2c(c(=N)c3ccccc31)CCC2.I`, the “hERG current change (%, negative = inhibition) at 10uM” value is -71.2%.

For the compound `O=C(c1cccs1)N(CC1CCCO1)c1nc(-c2ccccc2)cs1` (centres unmarked), the “hERG current change (%, negative = inhibition) at 10uM” value was 2.57%.

Turning to `Cc1cccn2c(=O)c3cc(C(=O)NCC4CCCO4)c(=N)n(Cc4cccnc4)c3nc12` (centres unmarked), the “hERG current change (%, negative = inhibition) at 10uM” value is given as -95.1%.

As for `CC(C)=CCN1CCN(Cc2nc(-c3ccc(F)cc3)cs2)CC1CCO` (centres unmarked), the “hERG current change (%, negative = inhibition) at 10uM” value is -69%.

As for `COc1ccc(OC)c(S(=O)(=O)Nc2cc3c4c(c2)CCN4C(=O)CC3)c1`, the “hERG current change (%, negative = inhibition) at 10uM” value was -2.69%.

Turning to `O=[N+]([O-])c1cccc(-c2c(-c3ccccc3)ncc3cc(F)ccc23)c1`, the “hERG current change (%, negative = inhibition) at 10uM” value came out at 0.428%.

Consider `CCOC(=O)CN1C(=O)CSc2ccccc21`, for which the “hERG current change (%, negative = inhibition) at 10uM” value was determined as 0.699%.

For the compound `CCN1C(=O)CC(N2CCC(Cc3ccccc3)CC2)C1=O` (centres unmarked), the “hERG current change (%, negative = inhibition) at 10uM” value was -2.52%.

As for `Fc1ccccc1C1c2[nH]c3ccccc3c2CCN1Cc1cccn1-c1ncccn1` (centres unmarked), the “hERG current change (%, negative = inhibition) at 10uM” value is -50.6%.

Regarding `O=C1C[C@H](NC(=O)OCc2ccccc2)CO1`, the “hERG current change (%, negative = inhibition) at 10uM” value stood at 6.32%.

For the compound `Cc1ccc([N+](=O)[O-])cc1-c1ccc(/C=N/NC(=O)CN2CCOCC2)o1`, the “hERG current change (%, negative = inhibition) at 10uM” value is -38.9%.

On to `COC(=O)c1[nH]c2ccc(C)cc2c1NC(=O)CN1CCC(C)CC1`, for which the “hERG current change (%, negative = inhibition) at 10uM” value worked out at -8.97%.

Regarding `Cc1c(C(=O)Nc2ccc(F)c(F)c2)oc2ccc(S(=O)(=O)N3CCCCC3)cc12`, the “hERG current change (%, negative = inhibition) at 10uM” value came out at -0.731%.

On to `O=C(NCCN1CCOCC1)c1c(O)nc2ccccn2c1=O`, for which the “hERG current change (%, negative = inhibition) at 10uM” value was 10.9%.

Consider `CCn1ccnc1CN(C)Cc1nc(Cc2cccc(C(F)(F)F)c2)no1`, for which the “hERG current change (%, negative = inhibition) at 10uM” value was -60.8%.
